In all, about 5,500 compounds went through this assay and about 2,000 (36%) were called active. Not shown: some 18% with an inconclusive outcome. Cut-off read from the data, not from the text of the source: active = normalized growth mostly below about 0.91 (no sharp cut-off); inconclusive = no clear call, values can overlap the other calls; inactive = mostly above about 0.92. This is one part of the list.
Test: chemical genetic growth profiling, strain panel (AID 1159580);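 note: tested at 20 µM; growth read once vehicle control cultures reached saturation at 30 °C; 1 = growth at the plate median or of vehicle wells; lower values mean less growth of the strain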
Conditions: growth OD

Measured: normalized growth

C[C@H]1C(=O)O[C@@H]2CCN3CC=C(COC(=O)[C@](C)(O)[C@]1(C)O)[C@H]23
inactive: S. cerevisiae deletion strains, locus YKL068W, active compounds read low 0.992 | S. cerevisiae deletion strains, locus YKL085W, strain MDH1 (second series), active compounds read low 1.04 | S. cerevisiae deletion strains, locus YKL085W, strain MDH1, active compounds read low 1.04 | S. cerevisiae deletion strains, locus YKL160W, strain elf1, active compounds read low 0.991 | S. cerevisiae deletion strains, locus YKL190W, strain CNB1, active compounds read low 1 | S. cerevisiae deletion strains, locus YKR001C, strain vps1, active compounds read low 0.986 | S. cerevisiae deletion strains, locus YKR026C, strain gcn3, active compounds read low 0.986 | S. cerevisiae deletion strains, locus YKR091W, strain srl3, active compounds read low 0.975 | S. cerevisiae deletion strains, locus YLL001W, strain dnm1, active compounds read low 0.976 | S. cerevisiae deletion strains, locus YLL026W, active compounds read low 0.99 | S. cerevisiae deletion strains, locus YLL041C, strain sdh2, active compounds read low 0.993 | S. cerevisiae deletion strains, locus YLR027C, strain aat2, active compounds read low 0.993 | S. cerevisiae deletion strains, locus YLR039C, strain RIC1, active compounds read low 0.989 | S. cerevisiae deletion strains, locus YLR058C, strain SHM2, active compounds read low 0.99 | S. cerevisiae deletion strains, locus YLR102C, strain apc9, active compounds read low 0.988 | S. cerevisiae deletion strains, locus YLR113W, strain HOG1, active compounds read low 1.01 | S. cerevisiae deletion strains, locus YLR221C, strain rsa3, active compounds read low 1.01 | S. cerevisiae deletion strains, locus YLR258W, strain gsy2, active compounds read low 0.992 | S. cerevisiae deletion strains, locus YLR262C, strain YPT6 (second series), active compounds read low 0.976 | S. cerevisiae deletion strains, locus YLR262C, strain YPT6, active compounds read low 1.02 | S. cerevisiae deletion strains, locus YLR268W, strain sec22, active compounds read low 0.988 | S. cerevisiae deletion strains, locus YLR320W, strain mms22, active compounds read low 0.997 | S. cerevisiae deletion strains, locus YLR330W, strain CHS5, active compounds read low 0.992 | S. cerevisiae deletion strains, locus YLR342W, strain FKS1 (second series), active compounds read low 0.976 | S. cerevisiae deletion strains, locus YLR342W, strain FKS1, active compounds read low 0.997 | S. cerevisiae deletion strains, locus YLR357W, strain rsc2, active compounds read low 0.979 | S. cerevisiae deletion strains, locus YLR370C, strain arc18, active compounds read low 0.986 | S. cerevisiae deletion strains, locus YLR371W, strain rom2, active compounds read low 0.984 | S. cerevisiae deletion strains, locus YLR384C, strain iki3, active compounds read low 0.987 | S. cerevisiae deletion strains, locus YLR418C, strain cdc73, active compounds read low 0.985 | S. cerevisiae deletion strains, locus YML016C, strain PPZ1, active compounds read low 0.987 | S. cerevisiae deletion strains, locus YML032C, strain rad52, active compounds read low 0.993 | S. cerevisiae deletion strains, locus YML120C, strain ndi1, active compounds read low 0.988 | S. cerevisiae deletion strains, locus YML124C, strain tub3, active compounds read low 0.987 | S. cerevisiae deletion strains, locus YMR058W, strain fet3, active compounds read low 0.997 | S. cerevisiae deletion strains, locus YMR078C, strain ctf18, active compounds read low 0.983 | S. cerevisiae deletion strains, locus YMR125W, strain sto1, active compounds read low 0.987 | S. cerevisiae deletion strains, locus YMR129W, active compounds read low 0.998 | S. cerevisiae deletion strains, locus YMR205C, strain PFK2, active compounds read low 0.986 | S. cerevisiae deletion strains, locus YMR223W, strain ubp8, active compounds read low 0.991 | S. cerevisiae deletion strains, locus YMR231W, strain pep5, active compounds read low 0.998 | S. cerevisiae deletion strains, locus YMR263W, strain SAP30, active compounds read low 1 | S. cerevisiae deletion strains, locus YMR307W, strain GAS1, active compounds read low 0.983 | S. cerevisiae deletion strains, locus YNL067W, strain RPL9B, active compounds read low 1.02 | S. cerevisiae deletion strains, locus YNL071W, strain lat1, active compounds read low 0.991 | S. cerevisiae deletion strains, locus YNL128W, strain TEP1, active compounds read low 0.98 | S. cerevisiae deletion strains, locus YNL153C, strain GIM3, active compounds read low 1.02 | S. cerevisiae deletion strains, locus YNL183C, strain NPR1, active compounds read low 0.969 | S. cerevisiae deletion strains, locus YNL209W, strain ssb2, active compounds read low 0.994 | S. cerevisiae deletion strains, locus YNL233W, strain BNI4, active compounds read low 0.995 | S. cerevisiae deletion strains, locus YNL248C, strain rpa49, active compounds read low 0.995 | S. cerevisiae deletion strains, locus YNL250W, strain rad50, active compounds read low 0.978 | S. cerevisiae deletion strains, locus YNL271C, strain bni1, active compounds read low 0.985 | S. cerevisiae deletion strains, locus YNL298W, strain CLA4, active compounds read low 0.987 | S. cerevisiae deletion strains, locus YNL307C, strain MCK1, active compounds read low 0.991 | S. cerevisiae deletion strains, locus YNL322C, strain KRE1 (second series), active compounds read low 0.982 | S. cerevisiae deletion strains, locus YNL322C, strain KRE1, active compounds read low 0.993 | S. cerevisiae deletion strains, locus YNR049C, strain mso1, active compounds read low 0.989 | S. cerevisiae deletion strains, locus YNR052C, strain pop2, active compounds read low 0.987 | S. cerevisiae deletion strains, locus YOL006C, strain TOP1, active compounds read low 1.03 | S. cerevisiae deletion strains, locus YOL012C, strain htz1 0.746 | S. cerevisiae deletion strains, locus YOL147C, strain pex11, active compounds read low 0.997 | S. cerevisiae deletion strains, locus YOR001W, strain rrp6, active compounds read low 0.995 | S. cerevisiae deletion strains, locus YOR061W, strain CKA2, active compounds read low 0.989 | S. cerevisiae deletion strains, locus YOR069W, strain VPS5, active compounds read low 0.984 | S. cerevisiae deletion strains, locus YOR070C, strain gyp1, active compounds read low 0.994 | S. cerevisiae deletion strains, locus YOR080W, strain dia2, active compounds read low 0.994 | S. cerevisiae deletion strains, locus YOR083W, strain WHI5, active compounds read low 1 | S. cerevisiae deletion strains, locus YOR106W, strain vam3, active compounds read low 0.998 | S. cerevisiae deletion strains, locus YOR136W, strain idh2, active compounds read low 0.99 | S. cerevisiae deletion strains, locus YOR144C, strain elg1, active compounds read low 0.988 | S. cerevisiae deletion strains, locus YOR184W, strain ser1, active compounds read low 1.02 | S. cerevisiae deletion strains, locus YOR231W, strain MKK1, active compounds read low 0.98 | S. cerevisiae deletion strains, locus YOR265W, strain rbl2, active compounds read low 0.996 | S. cerevisiae deletion strains, locus YOR270C, strain vph1, active compounds read low 0.967 | S. cerevisiae deletion strains, locus YOR290C, strain snf2, active compounds read low 0.998 | S. cerevisiae deletion strains, locus YOR316C, strain cot1, active compounds read low 0.978 | S. cerevisiae deletion strains, locus YPL051W, strain arl3, active compounds read low 0.992 | S. cerevisiae deletion strains, locus YPL055C, strain LGE1, active compounds read low 1.06 | S. cerevisiae deletion strains, locus YPL078C, strain atp4, active compounds read low 0.993 | S. cerevisiae deletion strains, locus YPL106C, strain sse1, active compounds read low 0.98 | S. cerevisiae deletion strains, locus YPL240C, strain hsp82, active compounds read low 0.986 | S. cerevisiae deletion strains, locus YPL256C, strain CLN2, active compounds read low 0.992 | S. cerevisiae deletion strains, locus YPR119W, strain clb2, active compounds read low 0.991 | S. cerevisiae deletion strains, locus YPR141C, strain kar3, active compounds read low 0.98 | S. cerevisiae deletion strains, locus YPR163C, strain tif3, active compounds read low 0.986 | S. cerevisiae deletion strains, locus YPR167C, strain met16, active compounds read low 0.989 | S. cerevisiae deletion strains, strain wtn01, active compounds read low 0.987 | S. cerevisiae strains, strain wild type, active compounds read low 0.995
